4 compounds from PubChem BioAssay (NCI) can be followed below.

Some test systems named below: SK-MEL-2 melanoma; EKVX NSCLC; SN12C renal; UO-31 renal; ACHN renal; CAKI-1 renal; A498 renal; CCRF-CEM leukemia; MOLT-4 leukemia; SR leukemia; RPMI-8226 leukemia; OVCAR-8 ovarian; OVCAR-5 ovarian; OVCAR-4 ovarian; SK-OV-3 ovarian; IGROV1 ovarian; OVCAR-3 ovarian; NCI/ADR-RES ovarian; HS 578T breast.
Assay in all cases: NCI-60 one-dose screen, 48 h (100 = growth as untreated, 0 = no growth, -100 = all killed)
Common to all, as to settings: 10 µM unless noted

Compounds without any hit were thinned out: in the full panel of roughly 83,000, 20% have a hit.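 48-hour exposure, single concentration, 96-well plates; percent growth endpoint where 0 means no net growth. Active: below 10.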 A number with no mark means an inactive call. Active and inactive are the calls of the source.

On to `COc1ccc(-c2cc(-c3cc(OC)c(OC)c(OC)c3)c(C#N)c(=O)n2CCCCC(=O)NO)cc1`, for which the growth was 87.2% with SK-MEL-2 melanoma; 65.5% in the test on EKVX NSCLC; 66.5% in the test on SN12C renal; 37.8% in the test with UO-31 renal; 56.1% in the test on ACHN renal; 46.3% with CAKI-1 renal. In addition, the growth was 76.7% in the test on A498 renal; 26.7% with CCRF-CEM leukemia; 27.2% with MOLT-4 leukemia; 13.3% with SR leukemia; 35.9% in the test on RPMI-8226 leukemia; 42.4% with OVCAR-8 ovarian. Also, the growth in the test with OVCAR-5 ovarian is 76.6%; in the test on OVCAR-4 ovarian, 67%; with SK-OV-3 ovarian, 87.1%; in the test on IGROV1 ovarian it was 60.2%; in the test with OVCAR-3 ovarian it was 62.1%; in the test with NCI/ADR-RES ovarian, 38.8%.
Consider `COC(CC(F)F)c1cn(S(=O)(=O)c2ccc(C)cc2)c2ccccc12` (centres undefined), for which the growth in the test with SK-MEL-2 melanoma is 41.3%; in the test with EKVX NSCLC it was 48.3%; with SN12C renal, 43.3%; in the test with UO-31 renal, 33.8%; in the test with ACHN renal it was 51%; with CAKI-1 renal, 37.4%. In addition, the growth was 42.3% in the test with A498 renal; 11.1% with CCRF-CEM leukemia; 12.2% in the test with SR leukemia; 32.1% in the test with RPMI-8226 leukemia; 58.5% in the test on OVCAR-8 ovarian; 33.3% with OVCAR-5 ovarian. The growth in the test with OVCAR-4 ovarian was 65.5%; with SK-OV-3 ovarian it was 18.1%; in the test on IGROV1 ovarian it was 35.8%; in the test with OVCAR-3 ovarian, 7.08% (active); in the test with HS 578T breast, 32.5%; in the test on NCI/ADR-RES ovarian, 36.3%.
Regarding `O=C(/C=C/c1cn(-c2ccccc2)nc1-c1ccc(Cl)cc1)c1ccc(F)cc1`, the growth was 88.6% with SK-MEL-2 melanoma; 116% with EKVX NSCLC; 78.1% with SN12C renal; 63.3% with UO-31 renal; 77.7% in the test on ACHN renal; 76.5% in the test on CAKI-1 renal. Further, the growth is 96.5% in the test with A498 renal; 40% with CCRF-CEM leukemia; 36.1% in the test with MOLT-4 leukemia; 40.8% with SR leukemia; 67.5% in the test on RPMI-8226 leukemia; 80.6% in the test on OVCAR-8 ovarian. In addition, the growth was 99.3% in the test on OVCAR-5 ovarian; 71.9% with OVCAR-4 ovarian; 82.6% in the test on SK-OV-3 ovarian; 81.1% in the test on IGROV1 ovarian; 78.8% in the test on OVCAR-3 ovarian; 95.7% in the test with HS 578T breast. In addition, the growth in the test with NCI/ADR-RES ovarian is 69.8%.
On to `CS(=O)(=O)Nc1cncc(-c2ccc3ncnc(Nc4cncc(Cl)c4)c3c2)c1`, for which the growth was 67.6% with SK-MEL-2 melanoma; 96.1% with EKVX NSCLC; 84.3% with SN12C renal; 77.7% with UO-31 renal; 96% with ACHN renal; 94.9% in the test with CAKI-1 renal. The growth with A498 renal was 70.5%; with CCRF-CEM leukemia it was 35.7%; in the test with MOLT-4 leukemia, 78.4%; with SR leukemia, 87.9%; in the test on RPMI-8226 leukemia it was 102%; with OVCAR-8 ovarian, 87.1%. Moreover, the growth in the test on OVCAR-5 ovarian was 74.3%; in the test with OVCAR-4 ovarian, 108%; in the test on SK-OV-3 ovarian, 81.8%; in the test with IGROV1 ovarian, 69.8%; in the test with OVCAR-3 ovarian, 52.9%; with HS 578T breast, 56.6%. The growth with NCI/ADR-RES ovarian was 95.7%.
